# Measurements from publication PMC11062922 (Nature Chemical Biology, 2023).
# Where two headings read alike, the source gives them in different places.
# How the values were obtained:
# Set-up in all cases: species or system human, MV4-11 + K-562 + COLO205 + SK-N-BE2 + OVCAR-8
# ADRBK1 = conditions: read-out: apparent Kd, n = 1
# AURKA = conditions: read-out: apparent Kd; compound concentrations:100 nM and 1000 nM (sheet 'Samples'); n = 1
# CDC42BPA = conditions: read-out: apparent Kd; compound concentrations:100 nM and 1000 nM (sheet 'Samples'); n = 1
# CDC42BPB = conditions: read-out: apparent Kd; compound concentrations:100 nM and 1000 nM (sheet 'Samples'); n = 1
# CDC42BPG = conditions: read-out: apparent Kd; compound concentrations:100 nM and 1000 nM (sheet 'Samples'); n = 1
# CDK6 = conditions: read-out: apparent Kd; compound concentrations:100 nM and 1000 nM (sheet 'Samples'); n = 1
# CDKL5 = conditions: read-out: apparent Kd; compound concentrations:100 nM and 1000 nM (sheet 'Samples'); n = 1
# CHEK1 = conditions: read-out: apparent Kd; compound concentrations:100 nM and 1000 nM (sheet 'Samples'); n = 1
# CSNK1G1 = conditions: read-out: apparent Kd; compound concentrations:100 nM and 1000 nM (sheet 'Samples'); n = 1
# FN3KRP = conditions: read-out: apparent Kd; compound concentrations:100 nM and 1000 nM (sheet 'Samples'); n = 1
# MTHFD1 = conditions: read-out: apparent Kd; compound concentrations:100 nM and 1000 nM (sheet 'Samples'); n = 1
# NUAK1 = conditions: read-out: apparent Kd; compound concentrations:100 nM and 1000 nM (sheet 'Samples'); n = 1
# NUAK2 = conditions: read-out: apparent Kd; compound concentrations:100 nM and 1000 nM (sheet 'Samples'); n = 1
# PDXK = conditions: read-out: apparent Kd; compound concentrations:100 nM and 1000 nM (sheet 'Samples'); n = 1
# PKN1 = conditions: read-out: apparent Kd; compound concentrations:100 nM and 1000 nM (sheet 'Samples'); n = 1
# PKN2 = conditions: read-out: apparent Kd; compound concentrations:100 nM and 1000 nM (sheet 'Samples'); n = 1
# PRKAA1 = conditions: read-out: apparent Kd; compound concentrations:100 nM and 1000 nM (sheet 'Samples'); n = 1
# PRKACA = conditions: read-out: apparent Kd; compound concentrations: 100 nM and 1000 nM (sheet 'Samples'), CATDS: 9.7859849759824202E-2; n = 1
# PRKACB = conditions: read-out: apparent Kd; compound concentrations:100 nM and 1000 nM (sheet 'Samples'); n = 1
# PRKAG1 = conditions: read-out: apparent Kd; compound concentrations:100 nM and 1000 nM (sheet 'Samples'); n = 1
# PRKAG2 = conditions: read-out: apparent Kd; compound concentrations:100 nM and 1000 nM (sheet 'Samples'); n = 1
# PRKCA = conditions: read-out: apparent Kd; compound concentrations:100 nM and 1000 nM (sheet 'Samples'); n = 1
# PRKCB = conditions: read-out: apparent Kd; compound concentrations:100 nM and 1000 nM (sheet 'Samples'); n = 1
# PRKCD = conditions: read-out: apparent Kd; compound concentrations:100 nM and 1000 nM (sheet 'Samples'); n = 1
# PRKCQ = conditions: read-out: apparent Kd; compound concentrations:100 nM and 1000 nM (sheet 'Samples'); n = 1
# PRKG1 = conditions: read-out: apparent Kd; compound concentrations:100 nM and 1000 nM (sheet 'Samples'); n = 1
# PRKX;PRKY = conditions: read-out: apparent Kd; compound concentrations:100 nM and 1000 nM (sheet 'Samples'); n = 1
# ROCK1 = conditions: read-out: apparent Kd; compound concentrations:100 nM and 1000 nM (sheet 'Samples'); n = 1
# ROCK2 = conditions: read-out: apparent Kd; compound concentrations:100 nM and 1000 nM (sheet 'Samples'); n = 1
# RPS6KA5 = conditions: read-out: apparent Kd; compound concentrations:100 nM and 1000 nM (sheet 'Samples'); n = 1
# RPS6KB1 = conditions: read-out: apparent Kd; compound concentrations:100 nM and 1000 nM (sheet 'Samples'); n = 1
# CDK4 = conditions: read-out: apparent Kd; compound concentrations:100 nM and 1000 nM (sheet 'Samples'); n = 1
# MAP2K2 = conditions: read-out: apparent Kd, n = 1
# MAPK14 = conditions: read-out: apparent Kd; compound concentrations:100 nM and 1000 nM (sheet 'Samples'); n = 1
# MAPKAPK2 = conditions: read-out: apparent Kd; compound concentrations:100 nM and 1000 nM (sheet 'Samples'); n = 1
# NQO2 = conditions: read-out: apparent Kd; compound concentrations:100 nM and 1000 nM (sheet 'Samples'); n = 1
# PRKCZ = conditions: read-out: apparent Kd; compound concentrations:100 nM and 1000 nM (sheet 'Samples'); n = 1
# TP53RK = conditions: read-out: apparent Kd; compound concentrations:100 nM and 1000 nM (sheet 'Samples'); n = 1
# ADK = conditions: read-out: apparent Kd; compound concentrations: 100 nM and 1000 nM (sheet 'Samples'), CATDS: 0.22973332446561601; n = 1
# COX5A = conditions: read-out: apparent Kd; compound concentrations: 100 nM and 1000 nM (sheet 'Samples'), CATDS: 0.19729380709152999; n = 1
# NQO1 = conditions: read-out: apparent Kd; compound concentrations: 100 nM and 1000 nM (sheet 'Samples'), CATDS: 0.179031281586436; n = 1
# RAN = conditions: read-out: apparent Kd; compound concentrations: 100 nM and 1000 nM (sheet 'Samples'), CATDS: 0.206069741930102; n = 1
# [1] = compound concentrations:100 nM and 1000 nM (sheet 'Samples')
# [2] = compound concentrations: 100 nM and 1000 nM (sheet 'Samples'), CATDS: 1
smiles,measurement,setting,value
COc1ccc(O)c(C(=O)c2ccc(C(=O)O[C@@H]3CCCNC[C@H]3NC(=O)c3ccncc3)cc2)c1F.Cl [RO0480500-002],potency estimated from few doses,ADRBK1; [1],119 nM
same,potency estimated from few doses,AURKA,693 nM
same,potency estimated from few doses,CDC42BPA,413 nM
same,potency estimated from few doses,CDC42BPB,51.3 nM
same,potency estimated from few doses,CDC42BPG,630 nM
same,potency estimated from few doses,CDK6,2090 nM
same,potency estimated from few doses,CDKL5,237 nM
same,potency estimated from few doses,CHEK1,26.5 nM
same,potency estimated from few doses,CSNK1G1,2260 nM
same,potency estimated from few doses,FN3KRP,764 nM
same,potency estimated from few doses,MTHFD1,1020 nM
same,potency estimated from few doses,NUAK1,16.5 nM
same,potency estimated from few doses,NUAK2,150 nM
same,potency estimated from few doses,PDXK,1410 nM
same,potency estimated from few doses,PKN1,116 nM
same,potency estimated from few doses,PKN2,241 nM
same,potency estimated from few doses,PRKAA1,485 nM
same,potency estimated from few doses,PRKACA,12.8 nM
same,potency estimated from few doses,PRKACB,21.1 nM
same,potency estimated from few doses,PRKAG1,1510 nM
same,potency estimated from few doses,PRKAG2,75 nM
same,potency estimated from few doses,PRKCA,227 nM
same,potency estimated from few doses,PRKCB,506 nM
same,potency estimated from few doses,PRKCD,25.7 nM
same,potency estimated from few doses,PRKCQ,769 nM
same,potency estimated from few doses,PRKG1,4.47 nM
same,potency estimated from few doses,PRKX;PRKY,40.2 nM
same,potency estimated from few doses,ROCK1,19.2 nM
same,potency estimated from few doses,ROCK2,19.1 nM
same,potency estimated from few doses,RPS6KA5,75 nM
same,potency estimated from few doses,RPS6KB1,38.6 nM
Cc1ccccc1-c1cc(-c2c[nH]nc2-c2ccccn2)ccn1 [GW680061X],potency estimated from few doses,ADRBK1; [1],2140 nM
same,potency estimated from few doses,CDK4,1890 nM
same,potency estimated from few doses,CDK6,1960 nM
same,potency estimated from few doses,MAP2K2; [1],2250 nM
same,potency estimated from few doses,MAPK14,993 nM
same,potency estimated from few doses,MAPKAPK2,470 nM
same,potency estimated from few doses,NQO2,1210 nM
same,potency estimated from few doses,PRKCZ,2260 nM
same,potency estimated from few doses,TP53RK,2160 nM
COc1cc(Nc2ncc3c(C)nc(-c4cccc(C(F)(F)F)c4)n3n2)cc(OC)c1OC [GW837331X],potency estimated from few doses,ADRBK1; [2],2010 nM
COc1ccc(Nc2nccc(NCCNC(=O)Nc3ccccc3F)n2)cc1 [GSK1379901A],potency estimated from few doses,ADK,1220 nM
same,potency estimated from few doses,COX5A,1630 nM
same,potency estimated from few doses,"MAP2K2; compound concentrations: 100 nM and 1000 nM (sheet 'Samples'), CATDS: 0.19454488197691899",1680 nM
same,potency estimated from few doses,NQO1,2010 nM
same,potency estimated from few doses,RAN,1490 nM
O=C(Nc1ccc2c(c1)OCO2)NC1CCN(c2ccnc(NCc3ccc(F)cc3)n2)CC1 [GSK1379859A],potency estimated from few doses,ADRBK1; [2],2160 nM
